Measurements published in ChEMBL document CHEMBL2218924, “A broad activity screen in support of a chemogenomic map for kinase signalling research and drug discovery” (Biochem J, 2013).

Columns and labels:
[1] = biological target: T1, Serine/threonine-protein kinase TBK1 (Homo sapiens) (UniProt Q9UHD2); settings: at 1 µM
T1 sequence (whole entry): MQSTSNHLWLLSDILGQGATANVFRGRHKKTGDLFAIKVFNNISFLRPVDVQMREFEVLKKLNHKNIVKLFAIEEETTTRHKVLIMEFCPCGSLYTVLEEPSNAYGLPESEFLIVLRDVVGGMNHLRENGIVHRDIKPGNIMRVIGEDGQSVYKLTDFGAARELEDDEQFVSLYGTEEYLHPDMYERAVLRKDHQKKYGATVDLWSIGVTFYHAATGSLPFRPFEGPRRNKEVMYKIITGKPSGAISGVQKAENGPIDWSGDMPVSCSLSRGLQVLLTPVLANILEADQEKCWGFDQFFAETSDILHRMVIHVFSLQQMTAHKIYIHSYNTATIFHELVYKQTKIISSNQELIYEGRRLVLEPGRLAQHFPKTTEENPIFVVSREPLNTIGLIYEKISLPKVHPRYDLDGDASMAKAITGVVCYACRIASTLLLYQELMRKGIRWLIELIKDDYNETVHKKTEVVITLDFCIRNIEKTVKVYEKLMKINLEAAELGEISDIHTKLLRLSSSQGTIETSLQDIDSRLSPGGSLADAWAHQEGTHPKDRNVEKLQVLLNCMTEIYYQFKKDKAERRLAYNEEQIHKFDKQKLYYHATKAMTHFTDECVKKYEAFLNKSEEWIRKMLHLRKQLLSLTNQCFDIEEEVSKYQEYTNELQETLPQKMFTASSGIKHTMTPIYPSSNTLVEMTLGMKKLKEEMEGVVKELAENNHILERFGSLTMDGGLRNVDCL

[2] = biological target: T1, Serine/threonine-protein kinase TBK1 (Homo sapiens); settings: at 10 µM
[3] = biological target: T2, TGF-beta receptor type-1 (Homo sapiens) (UniProt P36897); settings: at 1 µM
T2 sequence (whole entry): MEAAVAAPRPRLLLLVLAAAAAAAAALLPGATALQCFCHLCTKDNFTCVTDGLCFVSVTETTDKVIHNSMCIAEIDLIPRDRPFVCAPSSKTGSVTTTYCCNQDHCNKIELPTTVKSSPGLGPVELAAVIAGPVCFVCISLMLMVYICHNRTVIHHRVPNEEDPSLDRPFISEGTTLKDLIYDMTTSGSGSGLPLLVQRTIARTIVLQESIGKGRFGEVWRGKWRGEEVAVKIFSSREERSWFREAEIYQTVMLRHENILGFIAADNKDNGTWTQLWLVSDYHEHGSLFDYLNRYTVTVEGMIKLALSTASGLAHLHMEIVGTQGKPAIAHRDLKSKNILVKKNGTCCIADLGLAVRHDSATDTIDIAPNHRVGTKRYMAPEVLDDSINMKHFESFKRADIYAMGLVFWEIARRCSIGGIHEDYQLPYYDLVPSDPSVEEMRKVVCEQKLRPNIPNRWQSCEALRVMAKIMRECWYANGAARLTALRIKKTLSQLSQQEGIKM

[4] = biological target: T2, TGF-beta receptor type-1 (Homo sapiens); settings: at 10 µM
[5] = biological target: Insulin-like growth factor 1 receptor (Homo sapiens) (UniProt P08069); settings: at 1 µM
Chain of Insulin-like growth factor 1 receptor (Homo sapiens) (P08069 31-736 limits assumed): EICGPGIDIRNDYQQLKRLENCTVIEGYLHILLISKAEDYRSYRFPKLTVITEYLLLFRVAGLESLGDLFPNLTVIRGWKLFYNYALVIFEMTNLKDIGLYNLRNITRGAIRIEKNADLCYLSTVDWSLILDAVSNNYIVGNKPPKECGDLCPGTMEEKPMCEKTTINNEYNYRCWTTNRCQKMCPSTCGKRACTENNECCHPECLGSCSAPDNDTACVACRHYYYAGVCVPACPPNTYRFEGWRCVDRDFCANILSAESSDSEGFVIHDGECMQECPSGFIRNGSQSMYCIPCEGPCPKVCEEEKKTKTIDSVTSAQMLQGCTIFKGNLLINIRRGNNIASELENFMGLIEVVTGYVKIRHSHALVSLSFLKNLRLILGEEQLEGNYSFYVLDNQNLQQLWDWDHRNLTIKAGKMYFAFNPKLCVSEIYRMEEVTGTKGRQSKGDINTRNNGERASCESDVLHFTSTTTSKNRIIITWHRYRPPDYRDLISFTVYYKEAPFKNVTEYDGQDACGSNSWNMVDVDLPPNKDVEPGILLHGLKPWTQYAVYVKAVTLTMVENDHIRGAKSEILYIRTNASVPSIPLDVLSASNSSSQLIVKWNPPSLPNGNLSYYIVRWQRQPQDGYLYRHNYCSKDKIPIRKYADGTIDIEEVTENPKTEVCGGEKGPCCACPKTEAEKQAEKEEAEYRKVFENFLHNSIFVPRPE
Chain of Insulin-like growth factor 1 receptor (Homo sapiens) (P08069 741-1367 limits assumed): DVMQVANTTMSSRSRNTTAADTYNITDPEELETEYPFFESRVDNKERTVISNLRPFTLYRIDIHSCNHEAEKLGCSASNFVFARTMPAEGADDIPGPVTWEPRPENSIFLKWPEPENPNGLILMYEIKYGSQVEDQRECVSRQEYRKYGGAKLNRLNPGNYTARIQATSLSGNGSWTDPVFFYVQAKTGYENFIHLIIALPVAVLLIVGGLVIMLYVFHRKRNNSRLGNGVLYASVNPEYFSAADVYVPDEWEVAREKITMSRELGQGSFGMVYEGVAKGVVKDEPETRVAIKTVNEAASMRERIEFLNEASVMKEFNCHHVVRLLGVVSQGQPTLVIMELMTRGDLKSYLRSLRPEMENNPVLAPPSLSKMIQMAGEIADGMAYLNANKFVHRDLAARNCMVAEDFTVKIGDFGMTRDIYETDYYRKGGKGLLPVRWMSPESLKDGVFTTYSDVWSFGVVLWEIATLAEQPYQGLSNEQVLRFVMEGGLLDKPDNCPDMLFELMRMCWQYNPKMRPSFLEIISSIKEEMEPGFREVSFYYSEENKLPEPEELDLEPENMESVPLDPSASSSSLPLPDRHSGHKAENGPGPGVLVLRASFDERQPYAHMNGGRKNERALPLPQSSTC

[6] = biological target: Insulin-like growth factor 1 receptor (Homo sapiens) (UniProt P08069); settings: at 10 µM
[7] = biological target: T3, Inhibitor of nuclear factor kappa-B kinase subunit alpha (Homo sapiens) (UniProt O15111); settings: at 1 µM
T3 sequence (whole entry): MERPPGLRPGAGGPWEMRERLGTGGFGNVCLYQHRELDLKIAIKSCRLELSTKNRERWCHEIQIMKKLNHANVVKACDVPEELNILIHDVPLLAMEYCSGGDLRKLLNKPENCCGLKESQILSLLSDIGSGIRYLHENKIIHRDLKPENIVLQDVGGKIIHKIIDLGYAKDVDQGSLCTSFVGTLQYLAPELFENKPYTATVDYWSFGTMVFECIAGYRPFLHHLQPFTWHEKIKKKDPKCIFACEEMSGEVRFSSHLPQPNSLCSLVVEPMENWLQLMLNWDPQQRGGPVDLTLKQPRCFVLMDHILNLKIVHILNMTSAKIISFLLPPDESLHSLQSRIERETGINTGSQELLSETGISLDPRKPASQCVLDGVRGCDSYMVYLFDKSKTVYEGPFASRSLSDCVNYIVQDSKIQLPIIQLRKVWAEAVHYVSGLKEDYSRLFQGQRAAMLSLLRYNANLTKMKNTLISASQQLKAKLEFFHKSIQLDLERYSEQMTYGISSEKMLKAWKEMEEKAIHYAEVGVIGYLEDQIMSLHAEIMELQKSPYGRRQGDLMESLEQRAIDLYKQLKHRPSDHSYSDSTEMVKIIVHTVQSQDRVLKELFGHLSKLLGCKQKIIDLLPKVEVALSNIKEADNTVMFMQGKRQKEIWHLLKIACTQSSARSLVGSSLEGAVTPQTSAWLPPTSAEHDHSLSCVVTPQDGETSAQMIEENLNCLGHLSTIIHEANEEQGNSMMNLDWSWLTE

[8] = biological target: T3, Inhibitor of nuclear factor kappa-B kinase subunit alpha (Homo sapiens); settings: at 10 µM
[9] = biological target: T4, Inhibitor of nuclear factor kappa-B kinase subunit beta (Homo sapiens) (UniProt O14920); settings: at 10 µM
T4 sequence (whole entry): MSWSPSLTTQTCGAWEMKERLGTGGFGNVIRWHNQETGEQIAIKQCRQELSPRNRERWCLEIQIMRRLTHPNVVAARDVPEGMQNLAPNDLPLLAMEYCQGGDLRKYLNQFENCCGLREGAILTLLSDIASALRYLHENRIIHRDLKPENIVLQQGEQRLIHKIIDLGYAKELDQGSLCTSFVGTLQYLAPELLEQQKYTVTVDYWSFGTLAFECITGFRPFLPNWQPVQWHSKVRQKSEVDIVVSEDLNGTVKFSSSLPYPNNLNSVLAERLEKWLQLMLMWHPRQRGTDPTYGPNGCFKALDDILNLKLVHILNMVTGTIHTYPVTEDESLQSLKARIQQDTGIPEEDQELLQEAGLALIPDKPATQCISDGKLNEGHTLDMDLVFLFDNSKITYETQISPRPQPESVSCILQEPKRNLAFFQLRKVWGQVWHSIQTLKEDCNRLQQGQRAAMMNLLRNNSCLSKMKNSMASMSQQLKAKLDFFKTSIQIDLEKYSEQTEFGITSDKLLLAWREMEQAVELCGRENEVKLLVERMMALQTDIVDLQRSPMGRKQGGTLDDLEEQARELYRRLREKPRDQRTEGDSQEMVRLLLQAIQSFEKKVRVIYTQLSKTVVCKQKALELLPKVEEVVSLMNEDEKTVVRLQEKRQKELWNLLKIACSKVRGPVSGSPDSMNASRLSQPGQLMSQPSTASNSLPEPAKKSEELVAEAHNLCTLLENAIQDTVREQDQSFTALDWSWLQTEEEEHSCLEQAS

[10] = biological target: Insulin receptor (Homo sapiens) (UniProt P06213); settings: at 1 µM
Chain of Insulin receptor (Homo sapiens) (P06213 28-758 limits assumed): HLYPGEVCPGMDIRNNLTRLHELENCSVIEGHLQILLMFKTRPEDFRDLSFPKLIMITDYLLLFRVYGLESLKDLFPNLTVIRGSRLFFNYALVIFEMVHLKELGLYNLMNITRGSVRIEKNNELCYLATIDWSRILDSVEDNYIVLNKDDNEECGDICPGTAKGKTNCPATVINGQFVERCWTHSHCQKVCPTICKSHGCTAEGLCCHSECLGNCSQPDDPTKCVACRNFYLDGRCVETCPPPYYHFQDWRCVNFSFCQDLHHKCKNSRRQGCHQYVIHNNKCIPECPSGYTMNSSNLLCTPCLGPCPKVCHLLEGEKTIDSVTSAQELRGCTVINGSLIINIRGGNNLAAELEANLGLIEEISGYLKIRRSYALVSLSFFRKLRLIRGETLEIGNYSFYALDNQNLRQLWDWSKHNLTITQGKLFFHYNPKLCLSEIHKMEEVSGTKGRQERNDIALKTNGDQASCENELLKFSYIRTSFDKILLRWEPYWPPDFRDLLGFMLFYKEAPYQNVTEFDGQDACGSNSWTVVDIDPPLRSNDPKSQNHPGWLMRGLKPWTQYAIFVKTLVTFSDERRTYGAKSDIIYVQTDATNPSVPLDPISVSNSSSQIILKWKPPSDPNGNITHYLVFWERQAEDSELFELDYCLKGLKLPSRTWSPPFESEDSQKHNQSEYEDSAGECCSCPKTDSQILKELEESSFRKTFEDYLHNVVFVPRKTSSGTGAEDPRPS
Chain of Insulin receptor (Homo sapiens) (P06213 763-1382 limits assumed): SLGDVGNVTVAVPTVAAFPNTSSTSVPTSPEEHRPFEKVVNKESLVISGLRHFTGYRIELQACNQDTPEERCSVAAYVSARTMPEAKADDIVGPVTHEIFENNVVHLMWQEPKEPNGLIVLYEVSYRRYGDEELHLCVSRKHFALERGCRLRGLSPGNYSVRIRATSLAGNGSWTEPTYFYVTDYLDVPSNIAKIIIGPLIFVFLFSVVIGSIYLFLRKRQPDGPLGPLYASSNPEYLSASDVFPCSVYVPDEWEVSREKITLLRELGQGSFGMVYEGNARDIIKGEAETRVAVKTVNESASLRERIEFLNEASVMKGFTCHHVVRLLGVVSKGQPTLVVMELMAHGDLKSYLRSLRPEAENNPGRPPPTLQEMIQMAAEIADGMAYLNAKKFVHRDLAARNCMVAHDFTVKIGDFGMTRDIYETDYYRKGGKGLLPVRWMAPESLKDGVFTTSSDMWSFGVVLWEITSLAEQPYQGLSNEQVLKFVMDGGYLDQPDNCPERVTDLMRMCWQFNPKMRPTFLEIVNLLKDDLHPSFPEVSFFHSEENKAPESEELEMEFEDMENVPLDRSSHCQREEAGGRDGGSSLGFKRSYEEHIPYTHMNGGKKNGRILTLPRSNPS

O=C(CCCc1ccc(-c2ccccc2F)cc1)Nc1ccc(O)cc1
residual activity [1]: 90%
residual activity [2]: 73%
residual activity [3]: 108%
residual activity [4]: 112%
residual activity [5]: 100%
residual activity [6]: 92%
residual activity [7]: 101%
residual activity [8]: 129%
residual activity [9]: 101%
residual activity [10]: 112%
